Test results from PubChem BioAssay AID1981 (Southern Research Specialized Biocontainment Screening …, 2009).
About 480 (22%) of roughly 2,200 compounds were called active. How the calls were made is not given here. Not all results are given here. Potency and affinity values are given separately.

Assay: S. Typhimurium GFP fluorescence modified counterscreen for PhoP regulon inhibitor project dose response (AID 1981);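 further: 0% = induced DMSO wells and 100% = uninduced wells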
Details: 4 h; series mostly up to 150 µM; inhibition: at the top concentration

Structure (SMILES) | inhibition
O=C(CSc1ccc2c(c1)OCCO2)NCCc1ccc(Cl)cc1Cl | -4.24% (inactive)
CCOC(=O)/C(=C/C=C/c1ccccc1)NC(=O)c1ccccc1 | -1.59% (inactive)
Cc1[nH]c2ccccc2c1/C=N/O | 8.32% (inactive)
COc1ccc2[nH]c(S(=O)Cc3ncc(C)c(OC)c3C)nc2c1 (configuration not stated) | -29.2% (inactive)
Oc1ccc(-c2n[nH]c(=S)n2-c2ccc3c(c2)OCCO3)c(O)c1 | -23.8% (inactive)
Cc1ccc(Nc2nc(CSc3nnc(-c4cccnc4)n3-c3ccccc3F)cs2)cc1 | -4.68% (inactive)
COc1ccc(OC)c(S(=O)(=O)N(C)CC(=O)N2CCc3ccccc3C2)c1 | 0.16% (inactive)
COc1cc(C)nc(Nc2nc(C)c(C(C)=O)s2)n1 | -13.1% (inactive)
COC(OC)c1nc(SCC(=O)Nc2cccc(Cl)c2)ncc1C(=O)O | 12.7% (inactive)
C#CCn1cc(/C=N/Nc2nc3ccccc3[nH]2)c2ccccc21 | 29.9% (inactive)
C(=C\c1ccccc1)/C=N/Nc1nc2ccccc2[nH]1 | 5.88% (inactive)
CN(c1cccc(Cl)c1)S(=O)(=O)c1cccc(C(=O)Nc2nc3ccccc3[nH]2)c1 | 2.87% (inactive)
CCN(CC)c1ccc(/C=N/NC(=S)NCc2ccccc2)c(O)c1 | 7.11% (inactive)
CN1CCN(S(=O)(=O)c2ccc(-c3ccccc3)cc2)CC1 | -2.63% (inactive)
COc1ccc(C2=Nc3cccc4cccc(c34)N2)cc1 | 23.4% (inactive)
Cc1ccc(CNC(=O)c2cccc(S(C)(=O)=O)c2)cc1 | -12.3% (inactive)

Structure (SMILES) | inhibition
COc1ccc(-c2nnc(SCC(=O)NCc3ccco3)o2)cc1 | -15.1% (inactive)
Cc1ccc(S(=O)(=O)NCCC(=O)OCn2nnc3ccccc3c2=O)cc1 | -6.39% (inactive)
CN1/C(=C/C=N/NC(=O)c2ccc([N+](=O)[O-])cc2)C(C)(C)c2ccccc21 | 14.1% (inactive)
CN1/C(=C/C2CC(=O)N(c3cccc4ccccc34)C2=O)C(C)(C)c2ccccc21 (configuration not stated) | 33% (inactive)
COC(=O)c1cc(C#N)c(Oc2cccc(C)c2C)nc1C | -3.13% (inactive)
Cc1c(/C=C/C(=O)c2ccccc2)cnn1C | -23.1% (inactive)
O=C1c2ccccc2C2=Nc3ccccc3SC(c3cccc(F)c3)C12 (configuration not stated) | 32.5% (inactive)
Cn1c(N)c(C(=O)COC(=O)C2CCCCC2)c(=O)n(C)c1=O | -19.5% (inactive)
COc1ccccc1NCCC(=O)OCC(=O)NC1CCCCCC1 | 3.79% (inactive)
O=c1c2ccccc2nc(-c2ccco2)n1-c1nccs1 | -7.28% (inactive)
CNc1nc(Sc2ccccc2)cc(C(F)(F)F)n1 | -5.48% (inactive)
CC(=O)Nc1c(C#N)c(C(C)(C)C)cn1C | -1.78% (inactive)
CCOC(=O)c1ccc(N2CCN(c3ccc(F)cc3)CC2)c(NC(=O)Nc2cccc(OC)c2)c1 | -2.83% (inactive)
COc1ccccc1-c1c(C#N)c(N)nc2c1CCc1ccccc1-2 | -21.4% (inactive)
CCOC(=O)CSc1nc2c(sc(=S)n2-c2ccccc2)c(=O)n1-c1ccc(OC)cc1OC | -4.8% (inactive)
CCOC(=O)Cc1ccc2sc(-c3ccccc3)nc2c1 | -0.11% (inactive)
